From PubChem BioAssay (NCI)
This is part of a sample that, as a whole, favours compounds with a hit. Of some 83,000 tested, about 20% had one in any assay.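 Interpretation: 100, growth as untreated; towards 0, rising growth inhibition; 0, no net growth; 0 to -100, cell death. Compounds scoring below 10 were considered active.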 The source made the active and inactive calls.

system: HL-60(TB) leukemia; assay: NCI-60 one-dose screen, 48 h (100 = growth as untreated, 0 = no growth, -100 = all killed); conditions: 10 µM unless noted

Compound	growth
COc1cc(Nc2cc(C)nc(N3CCN(c4ccnc5cc(Cl)ccc45)CC3)n2)cc(OC)c1	-6.44% (active)
C[C@H]1[C@@H]2[C@H]3CC[C@@H]4[C@@]5(C)Cc6c([nH]c7ccccc67)C(C)(C)[C@@H]5CC[C@@]4(C)[C@]3(C)CC[C@]23CO[C@]1(C)[C@@H](C(=O)/C=C/c1ccccn1)C3	72.4% (inactive)
COc1ccc(S(=O)(=O)N2CCCCC2)cc1NC(=O)c1[nH]c(C)c2c1CCCCC2=O	-10.9% (active)
CN(C)c1ccc(-c2cc(-c3ccc(Nc4nc(Nc5ccc(Cl)cc5)nc(Nc5ccc(Cl)cc5)n4)cc3)nc(N)c2C#N)cc1	68% (inactive)
O=C(CCN1CCCC1)Nc1ccc2c(Nc3ccc(F)cc3)c3ccccc3nc2c1	-54.9% (active)
O=C1N/C(=N/N=C(c2ccccc2)c2ccccc2)S/C1=C\c1ccc(Br)cc1	89.1% (inactive)
O=C(O)c1cn(C2CC2)c2cc(N3CCN(Cc4cc(Cl)ccc4O)CC3)c(F)cc2c1=O	46.4% (inactive)
COc1ccc(/C=C(/C(=O)N2CCNCC2)c2cc(OC)c(OC)c(OC)c2)cc1O	-37.7% (active)
C#CCOc1ccc2nc(CCl)c(Cl)c(Nc3cccc(C(F)(F)F)c3)c2c1	56.1% (inactive)
Cc1nc2sccn2c1-c1csc(Nc2cccc(Cl)c2C)n1	36.4% (inactive)
O=C(Oc1cccc2ccccc12)c1ccccc1C(=O)c1ccccc1	-8.79% (active)
COc1ccc(-c2nc3sccn3c2-c2ccnc(NCCNS(=O)(=O)c3ccc(C(F)(F)F)cc3)n2)cc1	4.59% (active)
